The source made the active and inactive calls. How the source made its calls: active means hit-call score of the fitted dose curve at least 0.9, where 1 is the maximum; inactive means score below 0.9.
How the values were obtained:
[1] = ATG_GLI_CIS: Attagene CIS-FACTORIAL HepG2 Assay for human Zinc Finger Protein GLI1 (AID 2282945); conditions: HepG2, Attagene cis-factorial reporter mRNA, GLI element; actives raise or lower the signal
In short: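 Bidirectional curve fits relative to DMSO, using reporter mRNA levels from RT-PCR plus capillary electrophoresis. Cells were HepG2 transiently carrying cis-regulated reporter constructs, harvested 24 h after dosing.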

[2] = ATG_GRE_CIS: Attagene CIS-FACTORIAL HepG2 Assay for human Glucocorticoid Response Elements (GRE) (AID 2282947); conditions: HepG2 GRE cis-reporter, Attagene multiplex mRNA; actives raise or lower the signal
In short: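 Transient MRTU transfection of human HepG2 liver cells; cis-regulated reporters report endogenous factors. 24 h dosing → RNA isolation → RT-PCR → 6-FAM primer extension → HpaI cut → CE fragment analysis. Bidirectional fit, DMSO negative control.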

[3] = ATG_ISRE_CIS: Attagene CIS-FACTORIAL HepG2 Assay for human Interferon Regulatory Factor 1 (IRF1) binding to an Interferon-Stimulated Response Element (ISRE) (AID 2282948); conditions: HepG2 ISRE cis-reporter (Attagene), mRNA transcription readout; actives raise or lower the signal
In short: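 Cell-based cis-reporter assay; HepG2; 24 h exposure; reporter mRNA by RT-PCR plus capillary electrophoresis fluorescence; activity in either direction scored relative to DMSO.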

[4] = ATG_M_32_CIS: Attagene CIS-FACTORIAL HepG2 Assay for M32 Transcription Factor (Internal Marker) (AID 2282949); conditions: HepG2 Attagene cis-factorial M32 reporter, mRNA; actives raise or lower the signal;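 further: background control marker of the multiplexed CIS panel rather than a real target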
In short: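 Fluorescent capillary electrophoresis peaks of HpaI-digested, FAM-labelled RT-PCR reporter products give the signal. Source: transiently transfected human liver HepG2 cells, 24 h after chemical dosing; bidirectional fitting against DMSO.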

[5] = ATG_M_06_CIS: Attagene CIS-FACTORIAL HepG2 Assay for M06 Transcription Factor (Internal Marker) (AID 2282950); conditions: HepG2 Attagene CIS-FACTORIAL M06 internal marker reporter; actives raise or lower the signal
In short: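 Fluorescence-labelled RT-PCR products from cis-promoter reporter units, cut with HpaI and resolved by capillary electrophoresis, give the signal. Cells are human HepG2, dosed for 24 h. Serves as background control, fitted relative to DMSO.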

[6] = target: Hypoxia-inducible factor 1-alpha (Homo sapiens) (UniProt Q16665); test: ATG_HIF1a_CIS: Attagene CIS-FACTORIAL HepG2 Assay for human Hypoxia Inducible Factor 1 (HIF1A) (AID 2282951); conditions: HepG2 Attagene cis-factorial HIF1a reporter transcription; actives raise or lower the signal
In short: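 In this multiplexed cell assay, HepG2 cells bearing transfected cis reporters are dosed for 24 h and reporter mRNA is read by RT-PCR plus capillary electrophoresis; signal increases and decreases are both scored against DMSO.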

[7] = target: Hepatocyte nuclear factor 6 (Homo sapiens) (UniProt Q9UBC0); test: ATG_HNF6_CIS: Attagene CIS-FACTORIAL HepG2 Assay for human Hepatocyte Nuclear Factor 6 (HNF6) (AID 2282952); conditions: HepG2 Attagene cis-factorial HNF6 reporter transcription; actives raise or lower the signal
In short: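 Multiplexed mRNA reporter assay in transfected HepG2; 24 h dosing; RT-PCR plus capillary electrophoresis fluorescence; DMSO-referenced bidirectional curve fitting.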

[8] = target: Heat shock factor protein 1 (Homo sapiens) (UniProt Q00613); test: ATG_HSE_CIS: Attagene CIS-FACTORIAL HepG2 Assay for human Heat Shock Transcription Factor 1 (HSE) (AID 2282953); conditions: HepG2 HSE cis-reporter, Attagene RNA transcription; actives raise or lower the signal
In short: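 After a 24 h incubation with test chemical, transfected HepG2 cells were harvested for RNA; reporter transcripts were measured by RT-PCR and capillary electrophoresis. Values reflect gain or loss of signal relative to DMSO.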

[9] = ATG_MRE_CIS: Attagene CIS-FACTORIAL HepG2 Assay for human Metal Responsive Element (MRE) (AID 2282954); conditions: HepG2 MRE cis-reporter transcription, Attagene multiplex; actives raise or lower the signal
In short: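 Transient MRTU transfection of HepG2 (FuGene 6); 24 h dosing; total RNA → oligo(dT) RT, PCR, 6-FAM primer extension, HpaI cut, CE. Bidirectional fit vs DMSO.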

[10] = target: Paired box protein Pax-6 (Homo sapiens) (UniProt P26367); test: ATG_Pax6_CIS: Attagene CIS-FACTORIAL HepG2 Assay for human Paired Box 6 (PAX6) (AID 2282956); conditions: HepG2 CIS-FACTORIAL PAX6 reporter transcription, RNA readout; actives raise or lower the signal
In short: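 Multiplexed cis-reporter HepG2 system; 24 h treatment; reporter mRNA read by RT-PCR/CE fluorescence; bidirectional fit vs DMSO.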

[11] = ATG_PXRE_CIS: Attagene CIS-FACTORIAL HepG2 Assay for human Pregnane X Receptor Element (PXRE) (AID 2282957); conditions: HepG2 Attagene CIS-FACTORIAL PXRE reporter, mRNA; actives raise or lower the signal
In short: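 Cells: HepG2, transiently transfected reporter units under cis promoter control. Exposure: 24 h. Detection: reporter mRNA via RT-PCR/CE fluorescence; bidirectional fitting, DMSO-referenced.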

[12] = ATG_PPRE_CIS: Attagene CIS-FACTORIAL HepG2 Assay for human Peroxisome Proliferator-activated Response Element (PPRE) (AID 2282958); conditions: HepG2 PPRE cis-element reporter, Attagene transcription factor profiling; actives raise or lower the signal
In short: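 Multiplexed reporter transcription units under cis-regulatory promoters were transfected into HepG2 cells to capture endogenous factor activity. A 24 h incubation preceded RNA isolation and fluorescent RT-PCR fragment analysis.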

[13] = ATG_RORE_CIS: Attagene CIS-FACTORIAL HepG2 Assay for human RAR-related Orphan Receptor Element (RORE) (AID 2282959); conditions: HepG2 Attagene cis-factorial RORE reporter, mRNA; actives raise or lower the signal
In short: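 Fluorescence intensity of reporter-specific cDNA fragments, separated by capillary electrophoresis, gives the signal. Source: HepG2 liver cells transiently transfected with cis-element reporters and exposed 24 h; DMSO-normalized bidirectional fit.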

[14] = ATG_Sox_CIS: Attagene CIS-FACTORIAL HepG2 Assay for human SRY-box transcription factor (SOX) (AID 2282960); conditions: HepG2 Attagene cis-factorial SOX reporter, mRNA; actives raise or lower the signal
In short: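 After 24 h of chemical treatment, transfected HepG2 reporter cells are lysed for total RNA. Transcript levels come from RT-PCR with labelled primer extension and capillary electrophoresis, analysed bidirectionally versus DMSO.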

[15] = target: Transcription factor Sp1 (Homo sapiens) (UniProt P08047); test: ATG_Sp1_CIS: Attagene CIS-FACTORIAL HepG2 Assay for human Specificity Protein 1 (Sp1) (AID 2282961); conditions: HepG2 Sp1 cis-reporter transcription, actives raise or lower the signal
In short: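 Sp1-driven reporter mRNA, read as capillary electrophoresis fluorescence after RT-PCR, in transiently transfected HepG2 cells dosed for 24 h; signal change in either direction relative to DMSO.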

[16] = ATG_SREBP_CIS: Attagene CIS-FACTORIAL HepG2 Assay for human Sterol Regulatory Element Binding (SREBP) (AID 2282962); conditions: HepG2 Attagene cis-factorial SREBP reporter, mRNA; actives raise or lower the signal
In short: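 mRNA induction of transfected cis-promoter reporters in HepG2 cells, 24 h post-dose. Detection: RT-PCR with 6-FAM-labelled products, HpaI digest, capillary electrophoresis. DMSO served as negative control and baseline.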

[17] = target: Signal transducer and activator of transcription 3 (Homo sapiens) (UniProt P40763); test: ATG_STAT3_CIS: Attagene CIS-FACTORIAL HepG2 Assay for human Signal Transducer and Activator of Transcription 3 (STAT3) (AID 2282963); conditions: HepG2, Attagene cis-factorial STAT3 reporter transcription; actives raise or lower the signal
In short: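 Endogenous STAT3-responsive cis-element activity was read in transiently transfected HepG2 cells after 24 h treatment. Reporter transcripts were quantified via RT-PCR and capillary electrophoresis, with DMSO as negative control and bidirectional curve fitting.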

[18] = ATG_PBREM_CIS: Attagene CIS-FACTORIAL HepG2 Assay for human Phenobarbital-responsive Enhancer Module (PBREM) (AID 2282955); conditions: HepG2 PBREM cis-reporter, Attagene multiplexed transcription; actives raise or lower the signal
In short: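 After a 24 h incubation with test chemical, transfected HepG2 cells yield total RNA; reporter-specific RT-PCR products are fluorescently labelled, HpaI-digested and resolved by capillary electrophoresis against ROX size standards.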

[19] = ATG_TA_CIS: Attagene CIS-FACTORIAL HepG2 Assay for human TA Basal Promoter (AID 2282964); conditions: HepG2 Attagene CIS-factorial TA basal promoter reporter; actives raise or lower the signal
In short: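 Multiplexed mRNA reporter assay, HepG2, 24 h. Reporter cDNA amplified, 6-FAM primer-extended, HpaI-cut, CE-sized; DMSO = negative control and baseline.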

Measured: AC50

Chain of Transcription factor Sp1 (Homo sapiens) (P08047 whole entry, looked up): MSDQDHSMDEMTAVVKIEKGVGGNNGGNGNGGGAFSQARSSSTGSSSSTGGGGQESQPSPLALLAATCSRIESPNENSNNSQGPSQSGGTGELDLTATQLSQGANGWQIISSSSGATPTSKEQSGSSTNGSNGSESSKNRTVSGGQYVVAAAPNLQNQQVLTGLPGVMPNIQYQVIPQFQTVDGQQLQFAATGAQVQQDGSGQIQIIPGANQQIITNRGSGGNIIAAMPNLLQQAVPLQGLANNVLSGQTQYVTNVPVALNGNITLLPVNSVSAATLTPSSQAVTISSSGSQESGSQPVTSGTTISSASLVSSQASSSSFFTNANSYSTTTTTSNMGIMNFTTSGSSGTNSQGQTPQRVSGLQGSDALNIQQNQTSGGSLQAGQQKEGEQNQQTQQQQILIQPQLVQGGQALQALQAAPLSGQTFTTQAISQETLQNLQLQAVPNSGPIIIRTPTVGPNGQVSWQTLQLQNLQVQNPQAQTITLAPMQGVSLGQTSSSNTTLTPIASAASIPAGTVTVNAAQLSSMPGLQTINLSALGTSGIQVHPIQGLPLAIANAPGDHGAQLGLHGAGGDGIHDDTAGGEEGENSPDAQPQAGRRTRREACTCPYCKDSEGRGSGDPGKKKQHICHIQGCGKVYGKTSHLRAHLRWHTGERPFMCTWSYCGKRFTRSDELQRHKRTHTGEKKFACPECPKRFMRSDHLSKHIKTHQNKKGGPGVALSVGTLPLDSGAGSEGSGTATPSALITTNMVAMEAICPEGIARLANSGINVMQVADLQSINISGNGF
Chain of Hypoxia-inducible factor 1-alpha (Homo sapiens) (Q16665 whole entry, looked up): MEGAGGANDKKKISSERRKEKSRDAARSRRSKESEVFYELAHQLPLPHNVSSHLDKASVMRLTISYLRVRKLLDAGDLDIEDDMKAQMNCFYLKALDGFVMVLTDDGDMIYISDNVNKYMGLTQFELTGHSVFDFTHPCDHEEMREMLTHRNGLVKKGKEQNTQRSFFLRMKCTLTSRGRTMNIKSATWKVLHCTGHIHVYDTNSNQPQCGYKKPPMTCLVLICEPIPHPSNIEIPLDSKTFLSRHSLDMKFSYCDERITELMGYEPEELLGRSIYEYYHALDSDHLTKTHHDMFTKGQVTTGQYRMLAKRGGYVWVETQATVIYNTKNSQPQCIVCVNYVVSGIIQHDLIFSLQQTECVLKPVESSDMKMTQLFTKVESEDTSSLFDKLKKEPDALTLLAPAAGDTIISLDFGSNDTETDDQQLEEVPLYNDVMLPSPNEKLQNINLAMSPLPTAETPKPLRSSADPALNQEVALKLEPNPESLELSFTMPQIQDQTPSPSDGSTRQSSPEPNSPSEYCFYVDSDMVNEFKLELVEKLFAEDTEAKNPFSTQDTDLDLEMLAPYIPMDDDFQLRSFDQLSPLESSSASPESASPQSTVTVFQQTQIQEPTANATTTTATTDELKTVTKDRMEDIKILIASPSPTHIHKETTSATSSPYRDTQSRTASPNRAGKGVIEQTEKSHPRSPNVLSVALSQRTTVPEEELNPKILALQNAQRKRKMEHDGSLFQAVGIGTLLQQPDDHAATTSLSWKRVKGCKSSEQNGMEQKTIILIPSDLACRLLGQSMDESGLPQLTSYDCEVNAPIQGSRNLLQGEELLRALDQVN
Chain of Hepatocyte nuclear factor 6 (Homo sapiens) (Q9UBC0 whole entry, looked up): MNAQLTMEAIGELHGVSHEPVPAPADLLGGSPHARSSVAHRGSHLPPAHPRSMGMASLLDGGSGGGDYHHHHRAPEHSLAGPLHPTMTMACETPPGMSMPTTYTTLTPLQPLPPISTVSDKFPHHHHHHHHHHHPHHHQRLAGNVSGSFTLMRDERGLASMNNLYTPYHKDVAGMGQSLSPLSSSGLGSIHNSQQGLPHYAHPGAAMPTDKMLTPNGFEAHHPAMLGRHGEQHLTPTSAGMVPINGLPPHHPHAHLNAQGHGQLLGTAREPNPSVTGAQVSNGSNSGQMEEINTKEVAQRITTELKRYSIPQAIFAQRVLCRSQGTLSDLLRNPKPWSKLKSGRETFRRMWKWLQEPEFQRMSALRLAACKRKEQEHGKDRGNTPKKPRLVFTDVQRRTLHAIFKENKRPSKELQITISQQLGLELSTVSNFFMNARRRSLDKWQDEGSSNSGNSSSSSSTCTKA
Chain of Signal transducer and activator of transcription 3 (Homo sapiens) (P40763 whole entry, looked up): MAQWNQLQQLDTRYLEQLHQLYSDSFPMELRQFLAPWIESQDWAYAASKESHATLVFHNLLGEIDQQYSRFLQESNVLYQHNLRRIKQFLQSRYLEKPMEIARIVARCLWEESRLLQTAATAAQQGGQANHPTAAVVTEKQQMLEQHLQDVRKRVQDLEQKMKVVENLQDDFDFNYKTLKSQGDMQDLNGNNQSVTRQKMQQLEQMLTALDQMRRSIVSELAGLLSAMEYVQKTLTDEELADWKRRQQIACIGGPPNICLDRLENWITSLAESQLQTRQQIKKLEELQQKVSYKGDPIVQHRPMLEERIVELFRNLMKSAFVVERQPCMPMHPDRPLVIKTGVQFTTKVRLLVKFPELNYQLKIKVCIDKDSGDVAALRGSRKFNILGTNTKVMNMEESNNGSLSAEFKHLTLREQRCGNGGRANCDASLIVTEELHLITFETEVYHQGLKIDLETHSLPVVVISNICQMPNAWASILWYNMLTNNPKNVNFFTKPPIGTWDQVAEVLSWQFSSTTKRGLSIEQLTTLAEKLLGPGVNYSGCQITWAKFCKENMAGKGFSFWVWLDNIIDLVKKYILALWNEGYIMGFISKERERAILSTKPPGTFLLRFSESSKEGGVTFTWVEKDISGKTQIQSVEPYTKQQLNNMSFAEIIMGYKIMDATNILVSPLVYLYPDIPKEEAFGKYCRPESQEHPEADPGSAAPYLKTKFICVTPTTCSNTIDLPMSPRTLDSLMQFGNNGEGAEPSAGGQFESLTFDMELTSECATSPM
Chain of Paired box protein Pax-6 (Homo sapiens) (P26367 whole entry, looked up): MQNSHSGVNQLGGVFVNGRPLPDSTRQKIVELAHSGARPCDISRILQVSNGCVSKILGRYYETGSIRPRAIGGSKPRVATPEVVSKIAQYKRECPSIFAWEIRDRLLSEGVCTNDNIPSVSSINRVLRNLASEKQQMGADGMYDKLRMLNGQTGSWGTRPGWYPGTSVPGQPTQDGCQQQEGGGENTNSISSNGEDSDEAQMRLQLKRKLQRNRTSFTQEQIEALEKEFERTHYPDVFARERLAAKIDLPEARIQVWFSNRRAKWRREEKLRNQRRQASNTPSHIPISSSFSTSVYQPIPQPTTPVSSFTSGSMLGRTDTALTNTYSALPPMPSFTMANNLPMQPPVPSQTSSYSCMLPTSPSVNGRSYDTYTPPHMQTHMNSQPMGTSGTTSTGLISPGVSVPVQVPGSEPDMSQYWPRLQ
Chain of Heat shock factor protein 1 (Homo sapiens) (Q00613 whole entry, looked up): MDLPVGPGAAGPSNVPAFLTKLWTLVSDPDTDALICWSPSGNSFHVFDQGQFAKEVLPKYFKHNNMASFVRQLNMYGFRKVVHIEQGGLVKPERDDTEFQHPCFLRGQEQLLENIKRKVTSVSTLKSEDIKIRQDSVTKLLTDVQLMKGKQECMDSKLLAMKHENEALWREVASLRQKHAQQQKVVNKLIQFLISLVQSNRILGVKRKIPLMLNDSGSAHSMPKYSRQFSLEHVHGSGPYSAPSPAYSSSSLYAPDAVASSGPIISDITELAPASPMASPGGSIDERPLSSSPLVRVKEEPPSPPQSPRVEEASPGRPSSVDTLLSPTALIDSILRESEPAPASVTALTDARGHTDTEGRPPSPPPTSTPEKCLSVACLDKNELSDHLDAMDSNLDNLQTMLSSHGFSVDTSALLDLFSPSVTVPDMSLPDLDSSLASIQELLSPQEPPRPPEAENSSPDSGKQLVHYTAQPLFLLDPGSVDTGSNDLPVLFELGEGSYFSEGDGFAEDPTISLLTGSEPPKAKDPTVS

CCCCCCCCCCCCCCCCCC(=O)OCCCCCCCCCCCCCC(C)C
active: [11] 46.9 µM
inactive: [1] | [2] | [3] | [4] | [5] | [6] | [7] | [8] | [9] | [10] | [12] | [13] | [14] | [15] | [16] | [17]

CCOC(=O)C(=O)OCC
inactive: [1] | [2] | [3] | [4] | [5] | [6] | [7] | [8] | [9] | [18] | [10] | [11] | [12] | [13] | [14] | [15] | [16] | [17] | [19]

C1CCCNCC1
inactive: [1] | [2] | [3] | [4] | [5] | [6] | [7] | [8] | [9] | [18] | [10] | [12] | [13] | [14] | [15] | [16] | [17] | [19]
active: [11] 27.3 µM

CN(C)c1ccc(C=O)cc1
inactive: [1] | [2] | [3] | [4] | [5] | [6] | [7] | [8] | [9] | [18] | [10] | [11] | [12] | [13] | [15] | [16] | [17] | [19]

CCCCCCCCCCCCN1CCOCC1
inactive: [1] | [2] | [3] | [4] | [5] | [6] | [7] | [8] | [9] | [18] | [10] | [11] | [12] | [13] | [14] | [15] | [16]

C=CC(C)(CCC=C(C)C)OC(=O)CC (stereo not given)
inactive: [1] | [2] | [3] | [4] | [5] | [6] | [7] | [8] | [9] | [18] | [10] | [13] | [14] | [15] | [16] | [17] | [19]
active: [11] 31 µM

Cc1cc(O)c(C)c(C)c1O
active: [11] 9.14 µM
inactive: [1] | [2] | [3] | [4] | [5] | [6] | [7] | [8] | [9] | [18] | [10] | [12] | [13] | [15] | [16] | [19]

CCCO[Si](OCCC)(OCCC)OCCC
active: [12] 42.2 µM
inactive: [1] | [2] | [3] | [4] | [5] | [6] | [7] | [8] | [9] | [18] | [10] | [11] | [13] | [14] | [15] | [16] | [17] | [19]

CC1=C(C=O)C(C)(C)CCC1
inactive: [1] | [2] | [3] | [4] | [5] | [6] | [7] | [8] | [9] | [18] | [10] | [12] | [13] | [14] | [15] | [16] | [17] | [19]
active: [11] 1.75 µM

CCCCCCCCOS(=O)(=O)O
inactive: [1] | [2] | [3] | [4] | [5] | [6] | [7] | [8] | [9] | [18] | [10] | [11] | [13] | [14] | [15] | [16] | [17]
active: [12] 31.3 µM

CCCCCCCCCCOC(=O)c1ccccc1C(=O)OCCCCCCCC
active: [11] 3.87 µM
inactive: [1] | [2] | [3] | [4] | [5] | [6] | [7] | [8] | [9] | [18] | [10] | [12] | [13] | [15] | [16] | [17]

OCCCO
inactive: [1] | [2] | [3] | [4] | [5] | [6] | [7] | [8] | [9] | [10] | [11] | [12] | [13] | [14] | [15] | [16] | [17]

CC(=N[Si](C)(C)C)O[Si](C)(C)C
inactive: [1] | [2] | [3] | [4] | [5] | [6] | [7] | [8] | [9] | [18] | [10] | [11] | [12] | [13] | [14] | [15] | [16] | [19]

[Cl][Dy]([Cl])[Cl]
inactive: [1] | [2] | [3] | [4] | [5] | [6] | [7] | [8] | [9] | [18] | [10] | [11] | [13] | [14] | [16] | [17] | [19]
